Reference: PubChem BioAssay

Each compound was assayed on Wnt5a (protein binding on small-molecule microarray) (assay: small molecules binding Wnt5a protein – biophysical, small-molecule microarray, 635/667 nm fluorescence, primary screen (AID 1142;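 also: fluorescence read at 667 nm with signal to noise per printed feature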)). Settings: 635 nm fluorescence, higher = more signal.
Work on `COCCOC(=O)N1C(=O)[C@@]2(c3cc(C#CCC(C(=O)OC)C(=O)OC)ccc31)[C@H](c1ccccc1OCCO)N1[C@H](c3ccccc3)[C@H](c3ccccc3)OC(=O)[C@H]1[C@@H]2C(=O)N1CCN(c2ncccn2)CC1` yielded a composite z-score of 0.621.
In the case of `C=CCC(OC(C)=O)[C@@H]1[C@@H](N(Cc2ccc(-c3ccccc3)cc2)C(=O)c2cccc3ccccc23)c2cc(OCCCO)ccc2N1C(=O)c1ccc(-c2ccccc2)cc1` (stereo not given in full), the composite z-score is reported as 0.0826.
Compound `O=C(NCCO)C1=C[C@H](Oc2ccccc2I)[C@@H](O)[C@H](N(Cc2ccco2)C(=O)Cc2ccccc2)C1` has a composite z-score of 0.234.
`C#C[C@H](O[Si](C#Cc1ccc(Oc2ccccc2)cc1)(C(C)C)C(C)C)c1ccccc1` was tested, and the composite z-score was 0.0942.
With `CC1CC/C=C\[C@H]2OC34C=CCN(Cc5ccccc5)C(=O)[C@H]3N(CCCO)C(=O)[C@@H]4C2C(=O)O1` (stereo not given in full) the composite z-score was -0.403.
For `CCOC(=O)C[C@H]1[C@H](OC(=O)c2ccc(C(=O)c3ccccc3)cc2)[C@@H](NC(=O)c2ccccc2)c2cc(OCCCO)ccc2N1C(=O)Cc1ccc(OC)cc1`, the composite z-score was 0.285.
`CC(C)CNC(=O)[C@@]1(Cc2ccccc2I)c2ccccc2C(=O)N(C2CCCCC2)[C@H]1c1ccc(CO)cc1` was tested, and the composite z-score was 0.705.
With `Cc1ccc(S[C@]2(C(=O)NCCCN(C)C)CC(=O)N(Cc3ccccc3C(F)(F)F)[C@@H]2c2ccc(CO)cc2)cc1` the composite z-score was -0.197.
Compound `C=CC[C@]1(C(=O)NCCCOC)N=C(c2ccc(OCCCO)cc2)O[C@H]1c1ccccc1CN=[N+]=[N-]` has a composite z-score of 1.11.
`Cc1ccc(S[C@]2(C(=O)NCCCN(C)C)CC(=O)N(Cc3cc(C(F)(F)F)cc(C(F)(F)F)c3)[C@@H]2c2ccc(CO)cc2)cc1` gave a composite z-score of -0.202.
Work on `CCCC[C@H]1OB(O)C[C@H]2C1=C(COC)Cn1c(=O)n(-c3ccccc3)c(=O)n12` yielded a composite z-score of 0.0162.
`COc1ccc(/C=C/C=O)cc1` was tested, and the composite z-score was 0.156.
For `NC(=O)NCC#Cc1ccc2c(c1)[C@]1(C(=O)N2)[C@H](c2ccccc2OCCO)N2[C@H](c3ccccc3)[C@H](c3ccccc3)OC(=O)[C@H]2[C@@H]1C(=O)Nc1nc2ccccc2s1`, the composite z-score was -0.0307.
For `C=CCC(OC(C)=O)[C@@H]1[C@@H](N(Cc2ccc(-c3ccccc3)cc2)C(=O)c2ccc(-c3ccccc3)cc2)c2cc(OCCCO)ccc2N1C(=O)Cc1ccc2ccccc2c1` (stereo not given in full), the composite z-score was 0.102.
`Cc1ccc(N2C(=O)c3ccccc3[C@@H](C(=O)NC3CC3)[C@@H]2c2ccc(CO)cc2)nc1` was tested, and the composite z-score was -0.645.
`COCCCNC(=O)[C@@]1(C)c2ccccc2C(=O)N(C(C)C)[C@H]1c1ccc(CO)cc1` was tested, and the composite z-score was 0.292.
`COC(=O)[C@@]1(Cc2ccc(OC)cc2)[C@@H]2C(=CC(=O)[C@H]2CC(=O)C(=O)N2CCCC2)CN1C(=O)c1ccccc1` was tested, and the composite z-score was 0.292.
For `C=C(COC)/C(=C/C[C@@H](OC(=O)c1ccncc1)c1ccc(CO)o1)c1cc(C(=O)OC)ccc1OC`, the composite z-score was 1.08.
In the case of `NC(=O)NCC#Cc1ccc2c(c1)[C@]1(C(=O)N2)[C@H](C(=O)Nc2nc3ccccc3s2)[C@H]2C(=O)O[C@H](c3ccccc3)[C@H](c3ccccc3)N2[C@@H]1c1ccccc1OCCO`, the composite z-score is reported as 0.436.
In the case of `COc1ccc(C(=O)Nc2ccc(CN3C(=O)[C@]4(O[C@H](CCO)[C@@H]([Si](C)(C)c5ccc(OC)cc5)[C@@H]4C)c4ccccc43)cc2)cc1`, the composite z-score is reported as 0.406.
Work on `COc1cc2c(cc1OC)CN(C(=O)[C@@H]1[C@H]3C(=O)O[C@H](c4ccccc4)[C@H](c4ccccc4)N3[C@H](c3ccc(O)cc3)[C@@]13C(=O)Nc1ccccc13)CC2` yielded a composite z-score of 0.33.
For `[N-]=[N+]=Nc1ccccc1[C@@H]1OC(c2ccc(OCCCO)cc2)=N[C@]1(CCS(=O)(=O)c1ccccc1)C(N)=O`, the composite z-score was 0.903.
For `COC(=O)[C@@]1(Cc2ccc(F)cc2)[C@H]2c3cc(C(=O)N4CCCC4)n(CCCNc4ncc(C(F)(F)F)cc4Cl)c3C[C@H]2CN1C(=O)c1ccccc1`, the composite z-score was -0.026.
In the case of `[N-]=[N+]=Nc1ccccc1[C@@H]1OC(c2ccc(OCCCO)cc2)=N[C@]1(Cc1ccccc1)C(=O)N1CCOCC1`, the composite z-score is reported as 0.546.
For `C=CCC(OC(C)=O)[C@@H]1[C@@H](N(Cc2ccc(-c3ccccc3)cc2)C(=O)Cc2ccc(OC)cc2)c2cc(OCCCO)ccc2N1C(=O)Cc1ccc2ccccc2c1` (stereo not given in full), the composite z-score was -0.263.
Work on `CC1(C)C2C=C(C(O)C3C=CC4C(=O)NC(=O)C4N3Nc3ccc(Cl)cc3Cl)C[C@@H]1C2` (stereo not given in full) yielded a composite z-score of 0.696.
`CO[C@H]1O[C@H](CO)[C@@H](OC(=O)Nc2cccc(F)c2)[C@H](OC(=O)Nc2ccccc2)[C@@H]1OC(=O)Nc1ccccc1` showed a composite z-score of 0.343.
`COc1ccc(C(O)C2C=CC3C(=O)N(Cc4ccccc4)C(=O)C3N2n2cnnc2)cc1OCc1ccccc1` (stereo not given) was tested, and the composite z-score was 0.0401.
`COC(=O)[C@@]1(Cc2ccc(OC)cc2)[C@H]2c3cc(C(=O)N4CCCC4)n(Cc4ccc(C)c(F)c4F)c3C[C@H]2CN1C(=O)c1ccccc1` showed a composite z-score of 0.634.
Work on `CC(=O)NCCCC[C@@H]1NC(=O)[C@H]2C[C@@H](C(=O)NCCCCCCNC(=O)CS)[C@@H](c3ccc(O)cc3)N2C1=O` yielded a composite z-score of 0.151.
`COCCOC(=O)N1C(=O)[C@@]2(c3cc(C#CC4(O)CCCCCC4)ccc31)[C@H](c1ccc(OCCO)cc1)N1[C@H](c3ccccc3)[C@H](c3ccccc3)OC(=O)[C@H]1[C@@H]2C(=O)N1CCN(c2ncccn2)CC1` was tested, and the composite z-score was 0.499.
Compound `CCCCCN1CC=CC23O[C@@H]4/C=C\CCC(C)OC(=O)C4[C@H]2C(=O)N(C(C)CO)[C@@H]3C1=O` (stereo not given in full) has a composite z-score of -0.105.
`COc1ccc(C#Cc2ccc3c(c2)[C@]2(C(=O)N3)[C@H](C(=O)NC[C@H](O)c3ccccc3)[C@H]3C(=O)O[C@H](c4ccccc4)[C@H](c4ccccc4)N3[C@@H]2c2ccc(O)cc2)cc1` gave a composite z-score of 0.288.
For `COc1ccc(C#Cc2ccc3c(c2)[C@]2(C(=O)N3)[C@H](c3ccccc3OCCO)N3[C@H](c4ccccc4)[C@H](c4ccccc4)OC(=O)[C@H]3[C@@H]2C(=O)Nc2nc3ccccc3s2)cc1`, the composite z-score was 0.469.
Work on `CN1C(=O)C2C=CC(C(O)c3ccco3)N(Nc3ccccc3)C2C1=O` (stereo not given) yielded a composite z-score of 0.148.
